Out of some 3,200 compounds screened, about 300 (9.4%) showed activity. The entries come from a sample that favours actives as a whole. A number with no mark means an inactive call.

This is an account of results in the supplement of paper PMC6089552.

The test system of this experiment is A673/TR/shEF. Description: cell viability (LOESS-normalised, relative to median of negative controls) (log2 ratio); higher = more viable cells (less compound effect), active = hit call of the paper (over 3 MAD below the median). Particulars: treatment time: 72 h. The procedure, abridged:
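For three days, A673/TR/shEF Ewing sarcoma cells in 384-well plates (1,500 per well) were treated with library compounds at two or more concentrations or with DMSO controls, after doxycycline had been added or withheld 24 h beforehand to induce EWS-FLI1 shRNA knockdown. Viability was read by CellTiter-Glo luminescence on an Envision reader. The data were LOESS-corrected per plate, divided by the median of negative controls and log2-transformed.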

[1] abbreviates: 0.25 µM, library screen: screen1, EWS-FLI1 expression: high (no doxycycline).
[2] abbreviates: 0.25 µM, library screen: screen1, EWS-FLI1 expression: low (doxycycline-induced shRNA knockdown).
Setting [3] is: 2.5 µM, library screen: screen1, EWS-FLI1 expression: high (no doxycycline).
[4] abbreviates: 2.5 µM, library screen: screen1, EWS-FLI1 expression: low (doxycycline-induced shRNA knockdown).
The mark [5] stands for this setting: 0.103 µM, library screen: screen3, EWS-FLI1 expression: high (no doxycycline).
The mark [6] stands for this setting: 0.103 µM, library screen: screen3, EWS-FLI1 expression: low (doxycycline-induced shRNA knockdown).
Setting [7] is: 0.308 µM, library screen: screen3, EWS-FLI1 expression: high (no doxycycline).
The mark [8] stands for this setting: 0.308 µM, library screen: screen3, EWS-FLI1 expression: low (doxycycline-induced shRNA knockdown).
Where [9] appears, read: 0.926 µM, library screen: screen3, EWS-FLI1 expression: high (no doxycycline).
Where [10] appears, read: 0.926 µM, library screen: screen3, EWS-FLI1 expression: low (doxycycline-induced shRNA knockdown).
The mark [11] stands for this setting: 2.8 µM, library screen: screen3, EWS-FLI1 expression: high (no doxycycline).
Setting [12] is: 2.8 µM, library screen: screen3, EWS-FLI1 expression: low (doxycycline-induced shRNA knockdown).
Where [13] appears, read: 8.3 µM, library screen: screen3, EWS-FLI1 expression: high (no doxycycline).
[14] abbreviates: 8.3 µM, library screen: screen3, EWS-FLI1 expression: low (doxycycline-induced shRNA knockdown).
[15] abbreviates: 25 µM, library screen: screen3, EWS-FLI1 expression: high (no doxycycline).
[16] abbreviates: 25 µM, library screen: screen3, EWS-FLI1 expression: low (doxycycline-induced shRNA knockdown).
Setting [17] is: 0.25 µM, library screen: screen2, EWS-FLI1 expression: high (no doxycycline).
Setting [18] is: 0.25 µM, library screen: screen2, EWS-FLI1 expression: low (doxycycline-induced shRNA knockdown).
Where [19] appears, read: 2.5 µM, library screen: screen2, EWS-FLI1 expression: high (no doxycycline).
[20] abbreviates: 2.5 µM, library screen: screen2, EWS-FLI1 expression: low (doxycycline-induced shRNA knockdown).

Regarding `CC(C)/C(O)=C1/C(=O)O[C@@H](c2ccoc2)[C@]2(C)C(O)[C@@H](O)[C@@]34OC5(C)OC67CC(C)(C(O)[C@]6(O)[C@@H](O)[C@]3(O5)C12)[C@H](CC(=O)O)[C@]74C` (some centres not stated), the “cell viability (log2)” value is 0.0599 under setting [1], 0.0645 under setting [2], 0.0749 under setting [3] and 0.047 under setting [4].
The corresponding values for `COC(=O)C1=C(C)NC2=C(C(=O)CCC2)C1c1coc2ccccc2c1=O` (configuration not stated) are 0.109, 0.0579, 0.125 and 0.0379.
Consider `CC(=O)O[C@@H]1CC2C(C)(C)[C@@H](O)CC[C@]2(C)C2CC[C@@]3(C)[C@H](c4ccoc4)OC(=O)[C@H]4O[C@]43[C@@]21C` (some centres not stated), for which the “cell viability (log2)” value was 0.0735 under setting [1], 0.138 under setting [2], 0.203 under setting [3] and 0.158 under setting [4].
Turning to `CCOc1cc(/C=C2\SC(=S)N(CCS(=O)(=O)O)C2=O)ccc1O`, the “cell viability (log2)” value under setting [1] is -0.00487, the “cell viability (log2)” value under setting [2] was 0.0852, the “cell viability (log2)” value under setting [3] was 0.0865 and the “cell viability (log2)” value under setting [4] was 0.0812.
Turning to `CN1CCN(c2nc3ccccn3c(=O)c2/C=C2\SC(=S)N(CCc3ccccc3)C2=O)CC1`, the “cell viability (log2)” value by setting is: under setting [1], -0.00293; under setting [2], 0.00861; under setting [3], 0.0344; under setting [4], 0.124.
The corresponding values for `C[C@H](CCC(=O)O)[C@H]1CC[C@H]2[C@@H]3CC[C@@H]4CCCC[C@]4(C)[C@H]3CC[C@]12C` are 0.0641, -0.0159, 0.109 and -0.0358.
For `C/C=C(/C)C(=O)O[C@H]1[C@H](OC(C)=O)[C@]2(CO)[C@H](O)C[C@]3(C)C(=CC[C@@H]4[C@@]5(C)CC[C@H](O[C@@H]6O[C@H](C(=O)O)[C@@H](O[C@@H]7O[C@H](CO)[C@@H](O)[C@H](O)[C@H]7O)[C@H](O)[C@H]6O[C@@H]6O[C@H](CO)[C@@H](O)[C@H](O)[C@H]6O)[C@](C)(CO)[C@@H]5CC[C@]43C)[C@@H]2CC1(C)C.C/C=C(\C)C(=O)O[C@H]1[C@H](OC(C)=O)[C@@]2(CO)C(CC1(C)C)C1=CCC3[C@@]4(C)CC[C@H](O[C@@H]5O[C@H](C(=O)O)[C@@H](O[C@@H]6O[C@H](CO)[C@@H](O)[C@H](O)[C@H]6O)[C@H](O)[C@H]5O[C@@H]5O[C@H](CO)[C@@H](O)[C@H](O)[C@H]5O)[C@](C)(CO)C4CC[C@@]3(C)[C@]1(C)C[C@H]2O`, the “cell viability (log2)” value reads like this: under setting [1], 0.0112; under setting [2], -0.0408; under setting [3], 0.0934; under setting [4], 0.0403.
For the compound `CCC1=C[C@@H]2CN(C1)Cc1c([nH]c3ccccc13)[C@@](C(=O)OC)(c1cc3c(cc1OC)N(C)[C@H]1[C@@](O)(C(=O)OC)[C@H](OC(C)=O)[C@]4(CC)C=CCN5CC[C@]31[C@@H]54)C2`, the “cell viability (log2)” value runs as follows: under setting [5], -4.31 (active); under setting [6], -1.05 (active); under setting [7], -3.96 (active); under setting [8], -1.11 (active); under setting [9], -4.31 (active); under setting [10], -0.811 (active). Also, the “cell viability (log2)” value runs as follows: under setting [11], -4.31 (active); under setting [12], -0.798 (active); under setting [13], -3.91 (active); under setting [14], -0.769 (active); under setting [15], -3.44 (active); under setting [16], -0.836 (active).
Regarding `CC[C@]1(O)C[C@H]2CN(CCc3c([nH]c4ccccc34)[C@@](C(=O)OC)(c3cc4c(cc3OC)N(C=O)[C@H]3[C@@](O)(C(=O)OC)[C@H](OC(C)=O)[C@]5(CC)C=CCN6CC[C@]43[C@@H]65)C2)C1`, the “cell viability (log2)” value under setting [5] is -3.56 (active); the “cell viability (log2)” value under setting [6] was -0.748 (active); the “cell viability (log2)” value under setting [17] is -2.87 (active); the “cell viability (log2)” value under setting [18] was -0.436 (active); the “cell viability (log2)” value under setting [7] was -3.82 (active); the “cell viability (log2)” value under setting [8] is -0.668 (active). The “cell viability (log2)” value by setting is: under setting [9], -3.92 (active); under setting [10], -0.728 (active); under setting [19], -2.88 (active); under setting [20], -0.517 (active); under setting [11], -3.8 (active); under setting [12], -0.704 (active). Besides, the “cell viability (log2)” value is -3.93 (active) under setting [13], -0.847 (active) under setting [14], -3.66 (active) under setting [15] and -0.84 (active) under setting [16].
Turning to `CCC1(O)CC2CN(CCc3c([nH]c4ccccc34)[C@@](C(=O)OC)(c3cc4c(cc3OC)N(C)C3[C@]45CCN4CC=C[C@@](CC)([C@@H](OC(C)=O)[C@]3(O)C(=O)OC)[C@H]45)C2)C1` (some centres not stated), the “cell viability (log2)” value was -3.54 (active) under setting [17], -0.483 (active) under setting [18], -3.67 (active) under setting [19] and -0.537 (active) under setting [20].
On to `C=CCN1C(=O)C(=C2C(=O)N(C)c3ccccc32)SC1=S`, for which the “cell viability (log2)” value reads like this: under setting [1], 0.145; under setting [2], 0.0841; under setting [3], 0.0806; under setting [4], 0.0634.
In the case of `CC1(C)C[C@H](O)[C@]23CC[C@@H](O)[C@@](C)(CC[C@@H]12)C3`, the “cell viability (log2)” value reads like this: under setting [1], 0.155; under setting [2], 0.054; under setting [3], 0.181; under setting [4], 0.0139.
With `C=CCNc1nc2ccccn2c(=O)c1/C=C1\SC(=S)N(CCc2ccccc2)C1=O`, the “cell viability (log2)” value reads like this: under setting [1], 0.071; under setting [2], 0.0307; under setting [3], 0.121; under setting [4], 0.134.
For `CCOC(=O)c1c[nH]c2c(Cl)c(Cl)ccc2c1=O`, the “cell viability (log2)” value by setting is: under setting [1], 0.0772; under setting [2], 0.122; under setting [3], 0.11; under setting [4], 0.176.
Turning to `O=C(O)c1ccc(O)c2c1C(=O)c1cc(O)cc(O)c1C2=O`, the “cell viability (log2)” value is, setting by setting: under setting [1], 0.0473; under setting [2], -0.0191; under setting [3], 0.0745; under setting [4], 0.0247.
In the case of `COc1cc(CN2CCN(Cc3cccnc3)CC2)cc(OC)c1OC`, the “cell viability (log2)” value was 0.0843 under setting [1], 0.0394 under setting [2], 0.126 under setting [3] and 0.144 under setting [4].
Regarding `COC(=O)Nc1ccc(-c2nc(N3CCOCC3)c3cnn(C4CCN(Cc5cccnc5)CC4)c3n2)cc1`, the “cell viability (log2)” value runs as follows: under setting [5], -0.0181; under setting [6], 0.0282; under setting [7], -0.00456; under setting [8], -0.0439; under setting [9], -0.169; under setting [10], -0.0706. Also, the “cell viability (log2)” value by setting is: under setting [11], -0.33 (active); under setting [12], -0.297 (active); under setting [13], -0.973 (active); under setting [14], -0.691 (active); under setting [15], -1.84 (active); under setting [16], -1.76 (active).
Consider `COc1cc(OC)c(OC)cc1CN1CCN(Cc2cccnc2)CC1`, for which the “cell viability (log2)” value runs as follows: under setting [1], 0.0812; under setting [2], 0.0446; under setting [3], 0.193; under setting [4], 0.00403.
For `COC(=O)Nc1ccc(-c2nc(N3CCOCC3)c3cnn(C4CCN(C(=O)OC)CC4)c3n2)cc1`, the “cell viability (log2)” value under setting [5] was -0.0923; the “cell viability (log2)” value under setting [6] is 0.0164; the “cell viability (log2)” value under setting [7] is -0.0767; the “cell viability (log2)” value under setting [8] was -0.0949; the “cell viability (log2)” value under setting [9] was -0.134; the “cell viability (log2)” value under setting [10] was -0.0918. For the same compound, the “cell viability (log2)” value is, setting by setting: under setting [11], -0.281 (active); under setting [12], -0.237 (active); under setting [13], -0.419 (active); under setting [14], -0.244 (active); under setting [15], -0.744 (active); under setting [16], -0.369 (active).
